Screening results from PubChem BioAssay.
In the library only some 2.1% were active in any assay of this set; here they are far more common.
aSyn rescue = inhibitors of alpha-synuclein toxicity in yeast. Yeast expressing alpha-synuclein, growth rescue, BacTiter-Glo, 24 h. Potency, µM (highest dose often 46.1 µM), for inactives: at the highest dose growth rescue (activation), most hits filed as activators. actives 0.14% (n = 370,000). AID 652106; note: % of control where 0% means no effect; nearly all actives have a fitted effect of over 65% in size
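Readout is rescue of growth in alpha-synuclein-expressing yeast, so inhibitors of toxicity appear as activators. Growth after 24 hr at 30 deg C in galactose medium is quantified by luminescence.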
FUS yeast rescue = rescues growth of FUS-expressing yeast; actives 0.24% (n = 390,000); Potency, µM (highest dose often 76.6 µM), hits mostly activators; S. cerevisiae FUS-expressing, growth rescue, OD600, 24 h;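 note: plate controls were DMSO vehicle for no effect and reference control for full effect; nearly all actives have a fitted effect of over 55% in size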
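S. cerevisiae expressing FUS from galactose induction served as the toxicity model. Growth after 24hr at 30C, read as absorbance at 600 nm, indicates suppression of toxicity; compounds dosed at several concentrations.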
TDP-43 yeast inh = inhibitors of TDP-43 toxicity in yeast; TDP-43 expressing yeast growth rescue, BacTiter-Glo, 24 h; Potency, µM (series often up to 46.1 µM), without a hit: at the highest dose growth rescue (activation), actives largely listed as activators; actives 1.8% (n = 410,000); AID 652104; note: % of control where 0% means no effect; nearly all actives have a fitted effect of over 50% in size
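Yeast expressing TDP-43 (pregrown in raffinose, seeded at OD600=0.02 in galactose medium) exposed to compounds 24 hr at 30 deg C. Growth read by BacTiter-Glo luminescence; rescue of toxicity appears as increased signal.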
Abeta yeast res = A-beta toxicity reversal in yeast. yeast expressing A-beta42, growth rescue, OD600, 48 h; response scale: 0% DMSO, 100% iron-clioquinol control. Potency, µM (series often up to 46.1 µM), usual class: activators. actives 0.063% (n = 410,000). AID 1347071; note: nearly all actives have a fitted effect of over 55% in size
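Growth rescue measured by 600 nm absorbance after 48 h yeast culture at 30 C with compound. Values normalized between DMSO and an equimolar ferric chloride plus clioquinol control.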
* hit, by the source's call; i = inactive; u = inconclusive; x = no result shown; ! = a repeat was not active; [ ] = remark or other dose. Calls come from the whole dose curve; as a rule, active = well fitted curve in the direction sought with a large enough effect; inconclusive = small, poorly fitted or top-dose-only effect, or another doubt; inactive = no such curve, though single readings can be large; an effect the other way counts as inactive or inconclusive. Potency is the fitted concentration of half-maximal effect.

SMILES	aSyn rescue	FUS yeast rescue	TDP-43 yeast inh	Abeta yeast res
CCc1ccc(N2CC(c3nc4ccccc4n3Cc3ccccc3C)CC2=O)cc1 (stereo unspecified)	x	u	28µM*	i
Cc1ccc(S(=O)(=O)NC(Cc2ccccc2)C(=O)NN)cc1 (stereo unspecified)	-1%	i	2%	i
O=C(CN1CCOCC1)Nc1ccccc1NC(=O)C1CCN(c2ncccn2)CC1	-1%	i	-11%	i
Cc1ccc(N2CCN(C(=O)c3c(C)oc4ncnc(N5CCOCC5)c34)CC2)c(C)c1	x	i	u	i
O=c1c2ccccc2[nH]c(=S)n1Cc1ccc2c(c1)OCO2	8%	i	6%	i
CC(=O)Nc1ccc(C2=CC(=O)C[C@H](c3ccc(Cl)cc3)C2)cc1	2%	u	35µM*	i
O=C1N(Nc2ccccc2)C(c2ccc(Br)cc2)C12CCCCC2 (stereo unspecified)	3%	i	-14%	i
Clc1ccc2[nH]c(-c3ccccc3)cc2c1	-16%	i	11µM*	u
CCC(=O)NC(=S)NNC(=O)c1ccc([N+](=O)[O-])cc1	10%	i	u	i
FC(F)(F)c1cc(-c2ccccc2)nc(NCC2CCCO2)n1 (stereo unspecified)	-16%	i	13µM*	i
CC(=O)N(C)c1ccc(NC(=O)c2ccco2)cc1	-1%	i	3%	i
Cc1nc(C(=O)Nc2cccc(Cl)c2)nn1-c1cc(OC(C)C)c(Cl)cc1Cl	-11%	32µM*	5%	i
Cc1ccc2nc(NC(=O)C3=NN(c4ccccc4)C(=O)CC3)sc2c1	-1%	u	16µM*	i
Cc1ccc(S(=O)(=O)NN=C2CCN(Cc3ccccc3)CC2)cc1	-15%	i	14%	i
CC(C)(C)c1ccc(Nc2n[nH]c3ccccc23)cc1	6%	u	35µM*	i
O=c1c2ccccc2nnn1CSc1ccccc1	4%	i	16%	i
Clc1ccccc1-c1nc(-c2cccnc2)no1	4%	i	u	i
Cc1c(NC(=O)CSc2ccc(Cl)cc2)cccc1-c1nc2ncccc2o1	2%	i	14µM*	i
Cc1ccc2oc(-c3cc(NC(=O)c4ccco4)ccc3Cl)nc2c1	x	i	9%	i
c1ccc(OCc2nn3c(-c4ccccn4)nnc3s2)cc1	0%	i	14µM*	i
O=S(=O)(Nc1nc(SCc2ccc(Cl)cc2)n[nH]1)c1ccc(F)cc1	0%	i	20µM*	u
COc1ccccc1N1CCN(C(=O)CCNS(=O)(=O)c2ccc(Br)s2)CC1	u	i	22µM*	i
Cc1cccc(OCCSc2nnc(-c3ccoc3C)n2C)c1	4%	i	18µM*	i
Cc1cc(C)cc(-n2ccnc2SCC(=O)Nc2cccc3ccccc23)c1	10%	i	20µM*	i
O=C(NCCSc1c[nH]c2ccccc12)c1ccc(Br)o1	10%	i	18µM*	i
SMILES	aSyn rescue	FUS yeast rescue	TDP-43 yeast inh	Abeta yeast res
COc1ccc(C(O)c2nc(-c3cccc(O)c3)cs2)cc1 (stereo unspecified)	u	i	20µM*	u
COc1ccc(NS(=O)(=O)c2cccc3ccccc23)cc1	u	i	11µM*	i
Cc1cccc(CSc2cn(CC(=O)N3CCOCC3)c3ccccc23)c1	14%	u	u	i
O=C(NCc1ccccc1)c1ccccc1	1%	i	19%	i
Clc1ccc(-n2nnnc2Sc2ncnc3sccc23)cc1	-48%	i	10µM*	i
N#Cc1ccc(Nc2nc(-c3ccccc3)cs2)cc1	0%	i	3.2µM*	i
CSCCC(/C(O)=C(\C#N)c1nc2ccccc2[nH]1)N1C(=O)c2ccccc2C1=O (stereo unspecified)	6%	i	19%	i
O=C(/C=C/Nc1cccc([N+](=O)[O-])c1)c1ccco1	13µM*	i	-1%	i
O=C(N/N=C\c1ccc(F)cc1)c1cc(OCC(F)(F)F)ccc1OCC(F)(F)F	2%	i	-23%	i
Cc1nn(C(=O)COc2ccc(Cl)cc2)c(C)c1Sc1ccccc1	x	i	0%	i
Cc1cc(C)c(Cn2c3ccccc3c3cnn(CC(=O)NCc4ccccn4)c(=O)c32)c(C)c1	2%	i	-18%	i
CC(C)C(=O)Nc1sc2c(c1C#N)CCCCC2	8%	i	13µM*	i
COc1cc(OC)nc(-n2ncc(OC)c(Br)c2=O)n1	-5%	x	5%	i
Cc1ccc(OCC(=O)Nc2ccncc2)c(C)c1	-6%	i	0%	i
FC(F)(F)c1nnc2c(Sc3ccccc3)nc3ccccc3n12	-7%	i	26%	i
CCN(CC)C(=O)[C@H]1C[C@H](CC(=O)NCc2ccco2)C(=O)N2CCc3c([nH]c4ccc(Cl)cc34)[C@]12C	11%	i	28%	i
CCOc1ccccc1NC(=O)CSc1nnc(SCc2ccccc2)s1	x	i	x	x
Cc1nn(CC(=O)Nc2ccccn2)c(C)c1Br	6%	x	27%	i
CCCCN(CC)C(=O)CSc1c2c(nc3ccc(Cl)cc13)CCCC2	x	i	22µM*	i
O=C(CCCn1c(=O)c2cccn2c2cccnc21)NCCc1ccc(Cl)cc1	-11%	i	22µM*!	i
COc1ccc(CNC(=O)C(C)OC(=O)c2cccn2C)cc1 (stereo unspecified)	1%	i	1%	i
N/C(=N\OC(=O)c1ccc2c(c1)OCO2)c1ccc(Cl)cc1	-41%	i	3.2µM*	i
O=C(COC(=O)c1cccnc1Cl)Nc1ncc(Cl)cc1Cl	-1%	i	0%	i
Cc1cccc(NC(=O)CN2C(=O)N/C(=C/c3cc(C)n(C(C)C)c3C)C2=O)c1	21%	20µM*	-9%	i
CCOCCCN(C(=O)Cn1nnc(-c2ccc(OC)c(OC)c2)n1)C(C(=O)NCC1CCCO1)c1ccc(F)cc1 (stereo unspecified)	2%	i	-23%	i
SMILES	aSyn rescue	FUS yeast rescue	TDP-43 yeast inh	Abeta yeast res
c1ccc(CCNc2nc3ccccc3n3nnnc23)cc1	5%	x	13%	i
Cc1cc(C)c(NC(=O)COC(=O)C2CCC2)c(Cl)c1	-6%	i	17%	i
CC(=O)N(C)c1ccc(C=C2C=Cc3ccccc32)cc1	5%	x	14µM*	i
C#Cc1ccc(NC(=O)C2(C)CCN2C(=O)C/C=C/c2ccccc2)cc1 (stereo unspecified)	20%	i	25µM*	i
COc1ccc(N2CCN(C(=O)c3ccc(-c4nc5ccccc5s4)o3)CC2)cc1	0%	i	17%	i
COc1cc(S(=O)(=O)NCc2ccccc2)ccc1Br	3%	x	13µM*	i
